Screening data deposited in PubChem by National Center for Advancing Translational Sciences (NCATS).
This is a sample that favours compounds with a hit; in the whole collection about 19% have one here.
IL-1B inflam inh: qHTS for Inhibitors of Inflammasome Signaling: IL-1-beta AlphaLISA Primary Screen; activity change, % at 57.5 µM; 360,000 tested, 4.7% active; THP-1 LPS/ATP IL-1B secretion, AlphaLISA, 16 h; stronger effect = lower value; in the data active means activity change below about -50%; inconclusive means mostly about -30% to -49%
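Secreted IL-1B measured by AlphaLISA bead assay after 16 h compound exposure of THP-1 cells; compounds (final up to 57.5 uM) added 1 h before LPS (250 ng/mL) and ATP (1.25 mM) stimulation; lower signal means less secretion.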
DT40 TDP1 no CPT: qHTS for Inhibitors of human tyrosyl-DNA phosphodiesterase 1 (TDP1): qHTS in cells in absence of CPT; Potency, µM (titrated, usually from 46.2 µM), inactives show top-dose activity change, negative = growth inhibition, usual class: inhibitors; 420,000 tested, 15% active; AID 686978, 2013; DT40 Tdp1-/- hTDP1 cells, no CPT, ATP luminescence, 48 h; further: potency means the concentration at half of the fitted maximal effect; nearly all actives have a fitted effect of over 55% in size
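Growth kinetics read by CellTiter-Glo luminescence after ≥48 hr at 37 °C. Cells: DT40 Tdp1-/- stably carrying human TDP1, 400 per well, compound exposure in the absence of CPT (DMSO vehicle).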
TDP1 cell CPT: qHTS for Inhibitors of human tyrosyl-DNA phosphodiesterase 1 (TDP1): qHTS in cells in presence of CPT | Potency, µM (highest dose often 46.2 µM), for inactives: top-dose activity change, negative = growth inhibition, hits mostly inhibitors | chicken DT40 Tdp1-/-;hTDP1 cells + 20 nM CPT, ATP luminescence, 48 h | 420,000 tested, 12% active | AID 686979, 2013; further: potency means the concentration at half of the fitted maximal effect; nearly all actives have a fitted effect of over 55% in size
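Cell growth measured by CellTiter-Glo luminescence after a minimum 48 h, 37 C compound exposure with 20 nM CPT in Tdp1-knockout DT40 cells stably expressing hTDP1, seeded 400/well; qHTS titration format.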
HT1080 IDH1KD tx: qHTS for induction of synthetic lethality in tumor cells producing 2HG: qHTS for the HT-1080-IDH1KD cell line; HT-1080 IDH1 knockdown viability, ATP luminescence, 48 h; Potency, µM (top dose mostly 46.1 µM), without a hit: top-dose activity, negative = toxicity, actives largely listed as cytotoxic; 360,000 tested, 2% active;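 further: potency means the concentration at half of the fitted maximal effect; 0% = DMSO wells and -100% = cell-free medium wells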
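Knockdown cells (IDH1KD HT-1080) received compounds 2 h after plating at 750 cells/well and were kept 48 h at 37 °C in 5% FBS RPMI. A CellTiter-Glo luminescence read gave % activity for curve fitting.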
HT1080NT lethal: qHTS for induction of synthetic lethality in tumor cells producing 2HG: qHTS for the HT-1080-NT fibrosarcoma cell line; HT-1080-NT fibrosarcoma viability, CellTiter-Glo ATP luminescence, 48 h; Potency, µM (doses to about 46.1 µM), without a hit: top-dose activity, negative = less viability, actives largely listed as cytotoxic; 360,000 tested, 1.6% active;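 further: NT is the 2HG producing partner of a matched IDH1 knockdown line; potency means the concentration at half of the fitted maximal effect; 0% = DMSO-treated cells and -100% = media-only wells without cells; nearly all actives have a fitted effect of over 55% in size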
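Toxicity toward the 2HG-producing NT line was scored as %Activity, normalised to DMSO and no-cell wells, from CellTiter-Glo luminescence after 48 hours' treatment.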
* = called active by the depositor; i = inactive; ? = inconclusive; · = not tested or not shown. Unless noted, the call rests on the fitted dose curve; in most records, active means well fitted curve in the direction sought with a large enough effect; inconclusive means small, poorly fitted or top-dose-only effect, or another doubt; inactive means no such curve, though single readings can be large; an effect the other way counts as inactive or inconclusive. Unless noted, on the % scale 0 is the no-effect control and ±100 the full control effect.

SMILES	IL-1B inflam inh	DT40 TDP1 no CPT	TDP1 cell CPT	HT1080 IDH1KD tx	HT1080NT lethal
COc1ccc(C(C)(O)c2nc(-c3ccc(S(C)(=O)=O)cc3)cs2)cc1 (stereo unspecified)	-5	23µM*	?	17%	13%
COC(=O)c1ccccc1NC(=O)NCCc1ccc(OC)c(OC)c1	63	?	-10%	-1%	14%
CCC(C(=O)OCC(=O)c1ccc2c(c1)NC(=O)CO2)c1ccccc1 (stereo unspecified)	-18	21µM*	-18%	-22%	-21%
COc1cc(OC)cc(C(=O)Nc2ccc3c(c2)N(C2CCCC2)C(=O)c2ccccc2S3)c1	·	?	-16%	·	·
CC(C)(C)c1ccc2c(c1)N(CC(=O)N1CCCC1)C(=O)CO2	36	10%	-21%	5%	0%
CCOC(=O)N1CCN(S(=O)(=O)c2c(C)nc3scc(C)n3c2=O)CC1	29	?	-6%	6%	2%
CCCOC(=O)c1ccc(NC(=O)C(=O)NCCN(CC)CC)cc1	7	-20%	-19%	14%	11%
Cc1cccc(C)c1NC(=O)Cn1c(=O)n(Cc2ccc(C(=O)NCc3ccco3)cc2)c(=O)c2sccc21	·	23µM*	21µM*	·	·
Cc1ccc(C(=O)Nc2ccc3c(c2)N(C)C(=O)c2ccccc2S3)cc1	·	2.3µM*	5.2µM*	·	·
CCC1(C2=CCCCC2)C(=O)NC(=S)N=C1N (stereo unspecified)	10	-10%	0%	26%	21%
CCN(C(=O)CN1CCN(S(=O)(=O)c2ccccc2C(F)(F)F)CC1)c1c(N)n(Cc2ccccc2)c(=O)[nH]c1=O	5	-7%	2%	5%	14%
CC1(C)CC2CC(C)(CN2C(=O)COC(=O)c2ccccc2C(F)(F)F)C1 (stereo unspecified)	16	?	?	-15%	-9%
CCCCCC(=O)N1C[C@@H](n2cc(-c3ccc(F)cc3)nn2)[C@H](O)C[C@@H]1c1ccc(C)cc1	-20	8.2µM*	13µM*	?	-23%
COCCN(Cc1ccccc1)C(=O)c1cc(-c2ccc(OC)c(OC)c2)nc2ccccc12	i	?	?	-1%	-12%
O=C(OCC(=O)N1CCCC1=O)c1nc(Cl)c(Cl)c(Cl)c1Cl	-95*	3%	-6%	?	-7%
Cc1ccccc1NC(=O)c1sc2nc(-c3ccncc3)ccc2c1N	·	16µM*	-88%	·	·
CC1(C(=O)NS(=O)(=O)c2ccc3c(c2)CCO3)CCN1C(=O)C1(c2ccc(Cl)cc2)CCC1 (stereo unspecified)	15	-13%	?	17%	1%
Cc1cccc(Cn2cc(/C=C/[N+](=O)[O-])c3ccccc32)c1	-67*	?	23µM*	23µM*	?
CC1(C(=O)N2CCC(CO)(Cc3cccc(C(F)(F)F)c3)CC2)CC1	9	?	?	6%	0%
CCOC(=O)C1=C(C)NC2=C(C(=O)c3ccccc32)C1c1cccc2ccccc12 (stereo unspecified)	-12	12µM*	?	0%	-14%
